WRN helicase inh: WRN helicase (human) inhibition. Q14191. WRN helicase unwinding, fluorescent forked duplex, kinetic. Potency, µM (top dose mostly 114 µM), without a hit: top-dose activity change, negative = inhibition, hits mostly inhibitors. hit rate 0.46% among 360,000; note: potency is the fitted concentration of half-maximal effect; % is set by controls: 0 for no effect and ±100 for the full control effect; nearly all actives have a fitted effect of over 55% in size
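Enzyme (20 nM final) and test compound sit together 15 min at room temperature before substrate addition. Substrate is a single-forked duplex oligonucleotide (100 nM) labelled with fluorophore and quencher, with 2 mM ATP; helicase unwinding raises red fluorescence, read kinetically.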
Pin1 inh: inhibitors of human Pin1; hit rate 0.009% among 390,000; Pin1 FP peptide displacement, HiFluor488, 10 min; Potency, µM (doses to about 115 µM), for the others: at the top dose activity, negative = inhibition, usual class: inhibitors; AID 504891; Q13526; active = well fitted inhibition curve with a large enough effect in the polarisation, with a control signal flat, not every such curve was filed as active; inconclusive = small, poorly fitted or top-dose-only effect, or effect the other way, or a change in a side signal; inactive = no such curve, though single readings can be large or run the other way; the % refers to the polarisation; note: potency is the fitted concentration of half-maximal effect; % is set by controls: 0 for no effect and ±100 for the full control effect
Glioma ERSR ind: induces the endoplasmic reticulum stress response in human glioma cells | Potency, µM, inactives show at the top dose activation, actives largely listed as activators | hit rate 0.02% among 420,000 | AID 602332 | U87-MG GRP78 promoter luciferase reporter, 16 h; note: potency is the fitted concentration of half-maximal effect; series mostly up to about 76 µM; % of control where 0% means no effect; nearly all actives have a fitted effect of over 35% in size
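Stably transfected U87-MG human glioma cells carrying a GRP78-based luminescent sensor were seeded at 1000 cells/well, pin-dosed with compounds and incubated 16 h. Luciferase reagent was then added, and end-point luminescence was read after 10 min at room temperature.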
Tb PGK inh: inhibitors of T. brucei phosphoglycerate kinase. PGK/GAPDH coupled, Kinase-Glo luminescence, 60 min. Potency, µM (top dose mostly 57.5 µM), inactives show at the top dose activity change, negative = inhibition, actives largely listed as inhibitors. P07378. hit rate 0.043% among 380,000. AID 602233; note: potency is the fitted concentration of half-maximal effect; % is set by controls: 0 for no effect and ±100 for the full control effect; nearly all actives have a fitted effect of over 60% in size
Target sequence (P07378 whole entry, looked up): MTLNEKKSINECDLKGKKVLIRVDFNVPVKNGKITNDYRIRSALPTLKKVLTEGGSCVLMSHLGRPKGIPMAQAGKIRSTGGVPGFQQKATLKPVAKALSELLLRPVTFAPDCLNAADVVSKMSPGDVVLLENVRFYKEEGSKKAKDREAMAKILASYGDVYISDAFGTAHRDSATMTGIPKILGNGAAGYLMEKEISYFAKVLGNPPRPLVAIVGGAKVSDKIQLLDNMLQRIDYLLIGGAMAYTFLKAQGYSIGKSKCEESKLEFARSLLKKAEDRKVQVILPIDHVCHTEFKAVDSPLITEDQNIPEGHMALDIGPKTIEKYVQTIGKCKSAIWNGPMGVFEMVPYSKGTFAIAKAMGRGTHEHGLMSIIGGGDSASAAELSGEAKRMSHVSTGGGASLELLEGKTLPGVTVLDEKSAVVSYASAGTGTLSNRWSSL
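Luminescent ATP detection (Kinase-Glo Plus) follows a 60-minute room-temperature incubation, with wells lacking PGK as controls. Buffer: 100 mM TEA (pH 7.6), 5 mM MgCl2, 0.01% Tween-20. Coupling enzyme GAPDH (100 nM final) supplies unstable 1,3-BPG in-well.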
PI5P4K alpha inh: PI5P4K alpha (human) kinase inhibition; P48426; PI5P4Kalpha enzyme, ADP-Glo luminescence, 60 min; stronger effect = lower value; AID 652105; hit rate 1.2% among 330,000; max response, %; active = max response of -50% or lower; inconclusive = between -30% and -50%; inactive = -30% or higher; note: value at the top dose of about 77 µM; % is set by controls: 0 for no effect and ±100 for the full control effect
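Luminescence from ADP-Glo served as readout of PI5P4Kalpha activity in a qHTS format. Reaction: enzyme, substrate, compound, ATP at 5 microM final, 60 min at RT.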
FEN1 inhibitor: inhibitors of human flap endonuclease 1 | Potency, µM (series often up to 114 µM), inactives show at the top dose activity change, negative = inhibition, actives largely listed as inhibitors | hit rate 0.35% among 390,000 | P39748 | Recombinant FEN1 flap cleavage, fluorescence, 15 min; note: potency is the fitted concentration of half-maximal effect; % is set by controls: 0 for no effect and ±100 for the full control effect; nearly all actives have a fitted effect of over 65% in size
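FEN1 at 10 nM preincubated with compounds 15 min at room temperature, then flap DNA substrate added at 50 nM final. Signal read at 0 and 15 min; concentration-response fitted with four-parameter Hill equation.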
An asterisk follows results filed as active; i = inactive; ? = inconclusive; / = no result given; ! = repeats disagree; [ ] = dose if it differs, or a comment. In the library only some 1.3% were active in any assay of this set; here they are far more common. Unless noted, calls come from the whole dose curve; as a rule, active = well fitted curve in the direction sought with a large enough effect; inconclusive = small, poorly fitted or top-dose-only effect, or another doubt; inactive = no such curve, though single readings can be large; an effect the other way counts as inactive or inconclusive.

SMILES	WRN helicase inh	Pin1 inh	Glioma ERSR ind	Tb PGK inh	PI5P4K alpha inh	FEN1 inhibitor
O=S1(=O)N=C(Oc2ccc(C(F)(F)F)cc2)c2ccccc21	/	-2.1%	/	/	/	/
Cn1c(=O)c(NCCc2ccccc2)c2c3c(cccc31)C(=O)c1ccccc1-2	39.8µM*	?	-5.9%	-1.0%	2.0	56.2µM*
CCN(CC)C(=O)c1nn(-c2ccc(OC)cc2)c(=O)c2c(N)scc12	/	-16.5%	/	/	/	/
Cc1ccc(NS(=O)(=O)c2cc3c(cc2F)NC(=O)CC3)cc1Cl	/	-3.5%	/	/	/	/
C(=C\c1ccnc2ccccc12)/c1ccc(N2CCOCC2)cc1	/	/	-1.7%	/	/	44.7µM*
COc1ccccc1-c1ccnc(-n2ncc(C(=O)NCc3cccnc3)c2C)n1	/	/	0.7%	/	/	/
COC(=O)/C=C\C(C#N)(C#N)N=Cc1ccc(OC)cc1	56.2µM*	3.3%	-8.2%	10.6%	1.5	-2.8%
COc1ccc(OC)c(/C=C/c2[nH]c(=O)[nH]c(=O)c2[N+](=O)[O-])c1	-6.5%	-0.2%	1.7%	-2.7%	-76.6*	-5.5%
CC(C)(C)C1=CC(=O)C(=O)C(C(C)(C)C)=C1	-14.1%	-2.6%	-10.8%	/	?	70.8µM*
COC(=O)C1=C(C)N(CCCC(=O)O)C(=O)NC1c1ccccc1OS(=O)(=O)c1ccc([N+](=O)[O-])cc1 (stereo not given)	-5.5%	-6.7%	-2.8%	-7.4%	-105.2*	0.4%
O=C1C2C3C=CC(CC3)C2C(=O)N1c1nccs1 (stereo not given)	39.8µM*	0.7%	0.5%	?	-62.4*	-22.6%
O=C(O)c1ccc2c(c1)C(=O)N(Cc1ccccc1)C2=O	-1.5%	-5.7%	-2.4%	-6.8%	-72.8*	4.6%
CC[C@H](C)[C@H](NC(=O)[C@H](CO)NC(=O)[C@H](CC(N)=O)NC(=O)[C@H](CC(C)C)NC(=O)[C@H](Cc1ccc(O)cc1)NC(=O)[C@H](CCCCN)NC(=O)[C@H](CCCCN)NC(=O)[C@@H](NC(=O)[C@H](C)NC(=O)[C@H](CCSC)NC(=O)[C@H](CCC(N)=O)NC(=O)[C@H](CCCCN)NC(=O)[C@H](CCCNC(=N)N)NC(=O)[C@H](CC(C)C)NC(=O)[C@H](CCCNC(=N)N)NC(=O)[C@@H](NC(=O)[C@H](Cc1ccc(O)cc1)NC(=O)[C@H](CC(N)=O)NC(=O)[C@H](CC(=O)O)NC(=O)[C@@H](NC(=O)[C@H](Cc1ccccc1)NC(=O)[C@@H](NC(=O)[C@H](C)NC(=O)[C@H](CC(=O)O)NC(=O)[C@H](CO)NC(=O)[C@@H](N)Cc1c[nH]cn1)C(C)C)[C@@H](C)O)[C@@H](C)O)C(C)C)C(=O)N[C@@H](CC(C)C)C(=O)N[C@@H](CC(N)=O)C(=O)O	/	/	-4.1%	/	/	/
Cc1ccc(Cn2c(-n3nc(C)cc3C)nc3c2c(=O)[nH]c(=O)n3C)cc1	6.6%	-4.7%	-1.3%	-9.8%	/	13.1%
CC1(C)CC(C(=O)N2CCOc3ccc(CN4CCN(Cc5ccccn5)CC4)cc3C2)CCO1 (stereo not given)	/	/	-2.7%	/	/	/
NC(=O)C1CCN(c2nc(-c3ccc(-c4ccccc4)cc3)cs2)CC1	/	-2.0%	/	/	/	/
N[C@@H](C(=O)O)c1ccc(O)c(C(=O)O)c1	/	/	-1.6%	/	/	50.1µM*
O=C(O)c1ccccc1NC(c1ccccc1)c1ccc2cccnc2c1O (stereo not given)	14.1µM*	?	7.4%	-1.0%	-57.0*	-11.0%
COc1ccc(-c2nnc3sc(-c4ccco4)nn23)cc1OC	1.3%	?	-2.1%	-6.1%	/	2.0%
O=C(CCO)c1ccc(O)cc1	28.2µM*	?	0.5%	?	-65.0*	22.4µM*
O=C(c1cn(C2CCCN(Cc3cccc(Oc4ccccc4)c3)C2)nn1)N1CCCC1 (stereo not given)	/	/	-2.1%	/	/	/
S=c1nc2[nH]c3ccccc3c2n[nH]1	-26.9%	-6.8%	1.1%	-9.2%	-50.1*	-11.4%
O=C(O)C1=CCC=CC1C(=O)O (stereo not given)	?	/	-7.6%	12.6µM*	-13.2	/
CCOC(=O)CS(=O)(=O)c1nc(-c2ccccc2)cc(C(F)(F)F)n1	56.2µM*	-1.4%	-15.4%	3.0%	0.4	-5.2%
NC(=S)N=Nc1ccc(NN=C(N)N)cc1	?	-5.7%	-2.9%	-6.8%	-84.1*	50.1µM*
CCOC(=O)C1=C(C)N(CCCC(=O)O)C(=O)NC1c1ccccc1OS(=O)(=O)c1ccccc1[N+](=O)[O-] (stereo not given)	1.3%	-10.0%	-0.9%	-7.6%	-75.8*	-4.0%
O=C(COC(=O)/C=C/c1cccc(Cl)c1)Nc1cccc(S(=O)(=O)NC2=NCCC2)c1	0.8%	-6.1%	-2.5%	-8.7%	4.1	-21.5%
O=C(O)c1ccc(NCCc2ccc(Cl)cc2)c([N+](=O)[O-])c1	-4.6%	2.5%	2.3%	-0.3%	-56.2*	-3.5%
O=C(/C=C1\C(=O)Nc2ccccc21)/C=C1\C(=O)Nc2ccccc21	-8.9%	?	-10.2%	7.5%	-83.0*	-6.5%
